# High-throughput results: PubChem BioAssay, National Center for Advancing Translational Sciences (NCATS)
# PTAP-TSG101 blk = blocks PTAP binding to human TSG101, validation; Fluorescence polarization, FITC-PTAP peptide/Tsg101, 20 min; Potency, µM (titrated, usually from 115 µM), usual class: inhibitors; 44,000 tested, under 10 active; AID 1347069; also: potency is read from the fitted curve at half-maximal effect; 0% is about no effect
#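 Read-out is FITC fluorescence polarization. Compounds were added to Tsg101 binding domain (10 uM final), then FITC-PTAP peptide (50 nM final), 20 min at r.t. Total S+P intensity flags fluorescent compounds.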
# DRV1 agonist = agonists of human resolvin D1 receptor DRV1 (GPR32); O75388; CHO-K1 GPR32 beta-arrestin PathHunter luminescence, 90 min; zero percent set by DMSO-only wells; activation, % at 76.9 µM; 2.5% of 48,000 active; AID 1346428;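 active = activation of at least 60% and not above a set upper limit, about 1 call in 100 departs from these limits; inconclusive = activation of 40% to 60%, or above that upper limit; inactive = activation under 40%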; also: 0% is about no effect
#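 Using DMSO wells as EC0, agonist-induced signal was taken as chemiluminescence from beta-Gal reconstituted upon beta-arrestin recruitment to GPR32 in CHO-K1 cells after 90 min compound treatment.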
# NTMT1 inh = inhibitors of human N-terminal methyltransferase NTMT1 | Q9BV86 | NTMT1 MTase-Glo SAH luminescence, purified enzyme | Potency, µM (doses to about 114 µM), without a hit: at the highest dose activity change, negative = inhibition, usual class: inhibitors | 2.5% of 59,000 active | AID 1645870;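 also: potency is read from the fitted curve at half-maximal effect; plate controls were DMSO vehicle for no effect and no enzyme for full effect; nearly all actives have a fitted effect of over 65% in size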
# B2AR arrestin ag = beta-arrestin recruitment by human beta2-adrenergic receptor ligands; P07550; HTLA Tango cells, beta-arrestin recruitment, luciferase luminescence, 18 h; Potency, µM (series often up to 46.1 µM), actives largely listed as activators; 44,000 tested, under 10 active; AID 1347077;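 also: potency is read from the fitted curve at half-maximal effect; 0% = DMSO and full agonism = EC100 isoproterenol or metaproterenol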
#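 Receptor–beta-arrestin recruitment read by tTA-responsive luciferase: compound titrations (up to 46 µM) incubated 18 h with Tango cells, then luminescent substrate 15 min at room temperature. Concentration-response fits classified by r2, efficacy and activity.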
# GALK inh = GALK (human) enzyme inhibition | P51570 | recombinant GALK, Kinase-Glo ATP luminescence, 1 h | Potency, µM (titrated, usually from 57.5 µM), inactives show at the highest dose activity, negative = inhibition, most hits filed as inhibitors | 44,000 tested, under 10 active | AID 1347072;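 also: plate controls were full GALK reaction for no effect and reaction lacking GALK for full effect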
#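 Compounds were pinned into ATP buffer, then GALK-galactose mix was added (final 5 nM enzyme, 35 uM ATP, 100 uM galactose, pH 8.0). After 1 h at room temperature, Kinase-Glo Plus was added and luminescence read.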
# GALC G270D up = enhancers of human galactocerebrosidase G270D mutant activity in cells | 0.1% of 45,000 active | P54803 | Potency, µM (top dose mostly 57.5 µM), hits mostly activators | 145M-Twi-hGALC-G270D cells (Twitcher mouse brain line with human GALC G270D), HMU-beta-Gal fluorescence, 48 h; also: potency is read from the fitted curve at half-maximal effect; 0% is about no effect; nearly all actives have a fitted effect of over 65% in size
# Target sequence (P54803 whole entry G286D): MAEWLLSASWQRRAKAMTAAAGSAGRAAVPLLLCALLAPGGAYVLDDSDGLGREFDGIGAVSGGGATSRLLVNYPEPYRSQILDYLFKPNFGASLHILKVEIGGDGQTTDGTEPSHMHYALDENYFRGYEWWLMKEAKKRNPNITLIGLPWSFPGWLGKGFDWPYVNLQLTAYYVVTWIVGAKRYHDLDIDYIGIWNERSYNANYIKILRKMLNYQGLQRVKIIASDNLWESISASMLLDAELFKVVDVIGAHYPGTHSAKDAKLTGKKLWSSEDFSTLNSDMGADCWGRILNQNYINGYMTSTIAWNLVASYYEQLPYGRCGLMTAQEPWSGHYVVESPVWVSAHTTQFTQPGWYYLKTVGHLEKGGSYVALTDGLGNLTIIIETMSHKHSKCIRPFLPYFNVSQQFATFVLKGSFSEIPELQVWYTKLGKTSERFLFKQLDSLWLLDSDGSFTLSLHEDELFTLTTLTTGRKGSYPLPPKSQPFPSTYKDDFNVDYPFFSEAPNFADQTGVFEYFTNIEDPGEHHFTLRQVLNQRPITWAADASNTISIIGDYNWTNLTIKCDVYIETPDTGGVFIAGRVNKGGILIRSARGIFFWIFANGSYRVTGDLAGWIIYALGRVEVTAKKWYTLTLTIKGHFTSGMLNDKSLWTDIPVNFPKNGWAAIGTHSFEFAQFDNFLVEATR
#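 Brain-derived Twitcher mouse 145M-Twi cells stably expressing human GALC-G270D or wild-type GALC, treated live, then residual GALC activity read by fluorescence of HMU-b-Gal substrate (0.1 mM final) in citrate-phosphate buffer pH 5.2 with sodium taurocholate. Signal increase indicates enhancement.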
# CLK4 inh = CLK4 kinase inhibition, SAR round 2. shares compounds with NTMT1 inh. recombinant Clk4, Kinase-Glo ATP luminescence, 4.5 h. Potency, µM (titrated, usually from 76.9 µM), for the others: at the highest dose activity, negative = inhibition, usual class: inhibitors. 90% of 90 active. AID 493204
# Sfp PPTase inh = Sfp PPTase inhibition, chemistry optimization. AID 540350. Potency, µM (highest dose often 114 µM), for the others: at the top dose activity change, negative = inhibition, actives largely listed as inhibitors. purified Sfp PPTase enzyme activity, qHTS. 78% of 230 active. shares compounds with NTMT1 inh
# Bsub HM489 growth = Sfp PPTase inhibitors: growth inhibition of B. subtilis HM489 | shares compounds with NTMT1 inh | B. subtilis HM489 (acpS-) growth, BacTiter-Glo, 5 h | Potency, µM (series often up to 114 µM), for the others: at the highest dose activity change, negative = inhibition, actives largely listed as inhibitors | 50% of 220 active
# Sfp PPTase gel = Sfp PPTase inhibition, gel-based detection | shares compounds with NTMT1 inh | purified Sfp PPTase, gel-based product detection | Potency, µM (titrated, usually from 250 µM), inactives show at the top dose activity change, negative = inhibition, hits mostly inhibitors | 54% of 220 active | AID 540355
# Sfp gel = Sfp phosphopantetheinyl transferase inhibition, gel detection; shares compounds with NTMT1 inh; purified Sfp PPTase, gel-based product detection; Potency, µM (doses to about 250 µM), without a hit: top-dose activity change, negative = inhibition, hits mostly inhibitors; 90% of 45 active; AID 602362
# Sfp SAR2 = Sfp phosphopantetheinyl transferase inhibition, SAR round 2 | purified Sfp enzyme, PPTase activity, qHTS | 87% of 230 active | AID 602370 | Potency, µM (highest dose often 57.1 µM), without a hit: at the top dose activity change, negative = inhibition, usual class: inhibitors | shares compounds with NTMT1 inh
# hGST A1-1 inh = hGST A1-1 enzyme inhibition, Sfp SAR counter-screen; Potency, µM (highest dose often 114 µM), inactives show at the top dose activity change, negative = inhibition, hits mostly inhibitors; hGST A1-1 enzyme activity counter-screen, qHTS; 55 tested, under 10 active; shares compounds with NTMT1 inh
# HSD17B4 inh = inhibits human HSD17B4, off-target for HPGD inhibitors. shares compounds with NTMT1 inh. purified HSD17B4, estradiol/NAD+, NADH fluorescence. 10% of 230 active. AID 743187. Potency, µM (doses to about 57.1 µM), without a hit: at the highest dose activity change, negative = inhibition, most hits filed as inhibitors
# ALDH1A1 inh = inhibits human ALDH1A1, off-target for HPGD inhibitors; shares compounds with NTMT1 inh; recombinant ALDH1A1, NADH fluorescence, propionaldehyde/NAD+; Potency, µM (titrated, usually from 57.1 µM), for inactives: top-dose activity change, negative = inhibition, usual class: inhibitors; 93% of 230 active
# NNMT counter = human NNMT inhibition, NTMT1 counter-screen. shares compounds with NTMT1 inh. 10% of 120 active. AID 1645878. NNMT MTase-Glo luminescence, SAH detection. Potency, µM (series often up to 57.1 µM), for inactives: at the top dose activity, negative = inhibition, most hits filed as inhibitors
# The depositor's hits bear a star; i = inactive; ? = inconclusive; . = no result given; ! = not active in a repeat; [ ] = another dose, or the depositor's remark. Shown are actives, neighbours in structure and some others; about 3.6% of the full set was active somewhere. Unless noted, calls follow the shape of the dose curve; as a rule, active = well fitted curve in the direction sought with a large enough effect; inconclusive = small, poorly fitted or top-dose-only effect, or another doubt; inactive = no such curve, though single readings can be large; an effect the other way counts as inactive or inconclusive.
SMILES,PTAP-TSG101 blk,DRV1 agonist,NTMT1 inh,B2AR arrestin ag,GALK inh,GALC G270D up,NNMT counter,others
CCc1ccc(NC(=O)Cn2nc(C(F)(F)F)c3c2CCCC3)cc1,i,7,3%,i,2%,i,.,
c1ccc(-c2oc3ncnc(NC[C@@H]4CCCO4)c3c2-c2ccccc2)cc1,.,.,10µM*,.,.,.,?,
O=C([C@@H]1CCCN(c2ccc3[nH]c(C4(n5cc(Cl)cn5)CC4)nc3n2)C1)N1CCCC1,.,.,?,.,.,.,-11%,
Cc1cc(C)nc(NC(=S)N2CCN(c3ccc(F)c(F)c3F)CC2)c1,.,.,?,.,.,.,.,Sfp PPTase inh=2.1µM*;Bsub HM489 growth=21µM*;Sfp PPTase gel=7.9µM*;Sfp gel=2.4µM*;Sfp SAR2=1µM*;hGST A1-1 inh=-3%;HSD17B4 inh=-23%;ALDH1A1 inh=9.6µM*
COC1CC(OC2CCC3(C)C(=CCC4C3CCC3(C)C(C(C)O)CCC43O)C2)OC(C)C1OC1OC(C)C(OC2OC(COC3OC(COC4OC(CO)C(O)C(O)C4O)C(O)C(O)C3O)C(O)C(O)C2O)C(OC)C1O (stereo not drawn),.,.,9%[12.6 µM],.,.,.,.,
N#Cc1c(C(=O)c2cccs2)no[n+]1[O-],.,.,-1%,.,.,.,.,
CCOc1ccccc1Nc1sc(C(=O)c2ccc(Cl)cc2)c(N)c1C#N,i,?,7%,i,-1%,i,.,
O=C(O)c1ccc(O)c2ncc(N3CCCN(C4CCCC4)CC3)cc12,.,.,-1%,.,.,.,.,
CCCc1cc(=O)[nH]c(Nc2cc(Cl)cc(Cl)c2)n1,i,99*,.,i,9%,.,.,
CN(CC(=O)O)c1ncnc2ccc(-c3ccc4c(c3)OCO4)cc12,.,.,-13%[57.5 µM],.,.,.,.,CLK4 inh=2.3µM*
Cc1ccc(CNC(=O)c2c(C)oc3ncnc(N4CCOCC4)c23)cc1,i,-9,-29%,i,2%,i,.,
O=C1NC(=Nc2ccccc2F)S/C1=C\c1ccc(C(=O)O)cc1,.,.,-19%[57.5 µM],.,.,.,.,
CC(C)(C)OC(=O)N1CCC(C(=O)Nc2ccc([S+](=O)([O-])Nc3nccs3)cc2)CC1,.,.,15%,.,.,.,.,
S=C(Nc1cc(Cl)ccn1)N1CCN(c2ccc(Cl)cc2Cl)CC1,.,.,?,.,.,.,.,Sfp PPTase inh=?;Bsub HM489 growth=5.9µM*;Sfp PPTase gel=-20%;Sfp SAR2=36µM*;HSD17B4 inh=-4%;ALDH1A1 inh=24µM*
Fc1cc(Nc2nc(-c3ccncc3)nc3ccccc23)ccc1-c1ccncc1,.,.,-1%,.,.,.,.,
O=C(O)CSc1cc(NS(=O)(=O)c2ccc(Br)cc2)c2ccccc2c1O,.,.,28µM*,.,.,.,?,
CCOc1ccc(CN2CCc3nc(Nc4ccc5c(c4)OCCO5)ncc3C2)cc1,i,6,0%,i,0%,i,.,
COc1cccc(NC(=S)N2CCN(c3cc(Cl)cc(Cl)c3)CC2)n1,.,.,?,.,.,.,.,Sfp PPTase inh=?;Bsub HM489 growth=-2%;Sfp PPTase gel=?;Sfp gel=1%;Sfp SAR2=?;hGST A1-1 inh=1.9µM*;HSD17B4 inh=10%;ALDH1A1 inh=8.6µM*
Cc1cc(C)nc(Nc2nnc(N3CCN(c4cccc(C(F)(F)F)c4)CC3)s2)c1,.,.,6%[57.5 µM],.,.,.,.,Sfp PPTase inh=?;Bsub HM489 growth=42µM*;Sfp PPTase gel=-20%;Sfp SAR2=14µM*;HSD17B4 inh=-20%;ALDH1A1 inh=22µM*
CCC(C)NC(=O)c1sc2nc(C)c(C(=O)Nc3ccc(Cl)cc3)c(-c3ccc(Br)cc3)c2c1N (stereo not drawn),i,8,5%,i,7%,?,.,
O=C(Nc1nccs1)C(c1cc(F)ccc1O)N1Cc2ccccc2C1=O (stereo not drawn),.,.,-5%,.,.,.,.,
Cc1ccnc(NC(=S)N2CCCc3ccc(C(F)(F)F)cc32)c1,.,.,-6%,.,.,.,.,Sfp PPTase inh=3%;Bsub HM489 growth=?;Sfp PPTase gel=0%;Sfp gel=-2%;Sfp SAR2=?;hGST A1-1 inh=?;HSD17B4 inh=?;ALDH1A1 inh=27µM*
Cc1ccc(F)cc1S(=O)(=O)N[C@@H]1CCN(Cc2ccc(OC(C)C)cc2)C1,.,.,?,.,.,.,-15%,
Cc1cc(-c2nnc3n2CCCCC3)c(C)n1-c1ccc(Cl)cc1,.,.,23%,.,.,.,.,
Cc1noc(C)c1-c1ccc2ncnc(NCc3ccc(C(F)(F)F)o3)c2c1,.,.,6%[57.5 µM],.,.,.,.,
